About 290 (24%) of roughly 1,200 compounds were called active. Inconclusive results (about 9%) are left out. These entries were drawn from the full list. Potency and affinity values are given separately. Unmarked numbers belong to inactive results. No rule for the calls is given here.
Assay: LCL viability reduction – cell-based, plate reader, cherry-picks, set 2, cytotoxicity control, dose response (AID 504882);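 also: 0% = neutral control wells and -100% = positive control wells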
Conditions: EBV lymphoblastoid cells (LCL) viability; series mostly up to 19.5 µM; activity change, negative = cytotoxicity: at the top concentration

| Compound | activity change, negative = cytotoxicity |
| --- | --- |
| C[C@]12CC[C@@H]3c4ccc(OS(=O)(=O)O)cc4CC[C@H]3[C@@H]1CCC2=O | 24% |
| COc1ccccc1C(=O)NC(=O)CSc1nnc(N)s1 | 15.9% |
| c1csc(CNc2ncnc3ccc(-c4ccoc4)cc23)c1 | -6.02% |
| COc1ccc(C(=O)CSc2nnc(Cc3ccccc3)o2)cc1 | 20.6% |
| CC[C@H]1OC(=O)[C@H](C)[C@@H](O[C@H]2C[C@@](C)(OC)[C@@H](O)[C@H](C)O2)[C@H](C)[C@@H](O[C@@H]2O[C@H](C)C[C@H](N(C)C)[C@H]2O)[C@](C)(O)C[C@@H](C)C(=NOCOCCOC)[C@H](C)[C@@H](O)[C@]1(C)O | 20% |
| N=C1S/C(=C\c2ccccc2)C(=O)N1c1ccc(F)cc1 | 4.09% |
| CCC(=O)OC1c2ccccc2C(=O)N1Cc1ccccc1 (stereo not given) | 12.3% |
| CC(=O)/C=C/c1ccccc1O | 3.18% |
| CNc1ccc(Br)cc(C(=O)/C=C/c2cccc(OC)c2)c1=O | -33% |
| CNc1ccc(Br)cc(C(=O)/C=C/c2cc(OC)ccc2OC)c1=O | 12.3% [at 6.8 µM] |
| COC(=O)C1=C(C)N(CCCC(=O)O)C(=O)NC1c1cccc(Cl)c1Cl (stereo not given) | 16.1% |
| O=C(CSc1nnc(NC(=O)c2ccc3c(c2)OCO3)s1)NCc1ccco1 | 14% |
| CCOc1ccc(C(=O)Nc2nnc(SCC(=O)NCC3CCCO3)s2)cc1 (stereo not given) | 19.9% |
| COc1ccc(C(=O)OCC(=O)c2c[nH]c3ccccc23)cc1OC | -0.621% |
| O=C1NC(=O)/C(=C\c2ccc(OCc3cccc(C(=O)O)c3)c(Cl)c2)N1 | 2.65% |
| O=C(CN(Cc1cccs1)C(=O)CNS(=O)(=O)c1ccccc1)NCc1ccco1 | 9.67% |
| Cc1ccc(S(=O)(=O)N2CCN(C(=O)CSc3nnnn3C)C2)cc1 | 15.3% |
| O=C(O)/C=C/c1ccc(Cn2ccnc2)cc1 | 8.15% |
| Cc1ccccc1NC(=O)CN1C(=O)S/C(=C\c2cccn2-c2cccc(C(=O)O)c2)C1=O | 10.6% |
| CC(C)[C@H](N[C@@H](C)c1ccccc1)c1c(O)ccc2ccccc12 | 4.74% |
| O=C(C1CC1)N1N=C(c2ccc(Br)cc2)CC1(O)C(F)(F)F (stereo not given) | -4.6% |
| CN1CCN(CCOc2ccc(Cc3ccccc3)cc2)CC1 | 11.5% |
| CN(C)S(=O)(=O)c1ccc(Cl)c(C(=O)NCCNC(=O)c2cc(S(=O)(=O)N(C)C)ccc2Cl)c1 | 10.8% |
| CCCc1cc(=O)c2c(O)ccc(OC)c2o1 | 16.7% |
| O=c1cc(C2CCCCC2)[nH]c(=O)[nH]1 | 27.8% |
| CC(=O)OCC(=O)[C@@]1(O)CC[C@H]2[C@@H]3CCC4=CC(=O)CC[C@]4(C)[C@H]3[C@@H](O)C[C@@]21C | 12.8% |
| O=C(/C=C/Nc1cccc(C(F)(F)F)c1)C(F)(F)F | 7.21% |

| Compound | activity change, negative = cytotoxicity |
| --- | --- |
| O=C(CN1CCN(S(=O)(=O)c2ccc(F)cc2)CC1)Nc1cccc(C(F)(F)F)c1 | 0.696% |
| O=C(c1ccco1)N1CCN(S(=O)(=O)/C=C/c2ccccc2)CC1 | 6.55% |
| O=C(Nc1ncccc1O)c1ccc(S(=O)(=O)NCc2ccco2)cc1 | 12% |
| CCOC(=O)C1=C(C)N(C)C(=O)NC1c1ccccc1OC (stereo not given) | 9.56% |
| Cc1cc(=S)[nH]c2ccccc12 | 4.96% |
| CC(=O)Oc1ccc(C(=O)Nc2cccnc2)cc1 | 12.1% |
| CC(C)CCNC(=O)C1CCN(S(=O)(=O)c2ccc3c(c2)CC(C)N3C(=O)C2CC2)CC1 (stereo not given) | -4.93% |
| Cc1ccc2c(c1)N(CC(=O)N1CCCC1)C(=O)c1cccnc1O2 | 7.79% |
| Cc1ccc(S(=O)(=O)N[C@H](C(=O)N2CCC(C(=O)N[C@@H](CC(=O)O)C(=O)O)CC2)C(C)C)cc1 | 11% |
| Cc1ccc(NC(=O)c2ccc3c(c2)OCCO3)nc1 | -13.1% |
| Cc1ccc(C(=O)Nc2ccc3c(c2)OCCO3)cc1 | -1.25% |
| COc1ccc(OC)c(NC(=O)COC(=O)COc2ccc(Nc3ccccc3)cc2)c1 | 7.62% |
| Cc1cc(C)c(S(=O)(=O)N2CCN(C(=O)c3ccccc3OCc3c(C)noc3C)CC2)c(C)c1 | 10.4% |
| O=C(NCc1ccccc1Cl)C1CCCN1S(=O)(=O)c1ccc(F)cc1 (stereo not given) | 13.2% |
| Cc1ccc(/C=C/c2nc3ccccc3s2)s1 | 19% |
| N/C(=N\OC(=O)c1ccccc1)c1ccccn1 | -14.6% |
| COc1ccc(C=NNc2nc3ccccc3s2)cc1 | -1.54% |
| C[C@@H]1CN([C@@H](C)CO)S(=O)(=O)c2ccc(/C=C/c3ccccc3)cc2O[C@@H]1CN(C)Cc1ccc(C(=O)O)cc1 | 0.346% |
| O=C(NC1=NCCS1)c1cc2ccccc2o1 | -0.76% |
| COc1ccc(C(=O)Nc2nnc(SCC(=O)NC3CC3)s2)cc1 | 2.73% |
| c1ccc(-c2cn3c4c(sc3n2)CCCC4)cc1 | -0.762% |
| Cc1cc(C)n2nc(CC(=O)NC3CCCCCC3)nc2n1 | 20.7% |
| COc1ccc2cc3c(N)nn(C(=O)c4cccc([N+](=O)[O-])c4)c3nc2c1 | 9.99% |
| Cc1nc(SCC(=O)c2cccc([N+](=O)[O-])c2)n[nH]1 | 33.1% |
| CCn1c(SC(C)C)nnc1-c1c[nH]c2ccccc12 | 20.4% |
| CC(=O)c1cccc(NC(=O)Nc2ccc(C(=O)N3CCOCC3)cc2)c1 | 14.3% |
| COc1ccc(-c2csc(Nc3cccc(C)n3)n2)cc1OC | 33.9% |

| Compound | activity change, negative = cytotoxicity |
| --- | --- |
| CC[C@]1(C(=O)OC)[C@H]2C(=O)N(Cc3ccccc3)C(=O)[C@H]2[C@H]2CN=C(SCc3ccc(C#N)cc3)N21 | 4.38% |
| COc1ccc(CN2C(=O)c3cccnc3C2Nc2cc(Cl)ccc2OC)cc1 (stereo not given) | 14.9% |
| Clc1ccc(-c2cn3nc4c(nc3n2)CCCC4)cc1 | -9.43% |
| COCCn1c(SCCN2CCOCC2)nc2c1c(=O)[nH]c(=O)n2C | 11.5% |
| COc1cc2nc(N3CCN(C(=O)C4CCCO4)CC3)nc(N)c2cc1OC (stereo not given) | 12.8% |
| O=C(Nc1ccc2c(c1)C(=O)OC2)c1ccc(C(F)(F)F)cc1 | 5.14% |
| C/C(=N\Nc1ccc(C(F)(F)F)cc1[N+](=O)[O-])C(C)C | 4.95% |
| COC(=O)c1ccc2nc(-c3cccc(N)c3)cn2c1 | 0.862% |
| CCOC(=O)Nc1ccc2c(c1)N(C(=O)CN(C)C)c1ccccc1CC2 | 7.62% |
| COc1ccc(-c2nc(C)ncc2-c2ccccc2)c(O)c1 | 11.5% |
| c1ccc(OCCSc2nnc3sc4ccccc4n23)cc1 | 8.57% |
| COc1ccc(N2C(=O)C(=O)/C(=C(/O)c3ccc(C)cc3)C2c2cccnc2)cc1 (stereo not given) | 5.14% |
| O=C1CCCCC1Sc1nnc(-c2ccc3c(c2)OCO3)o1 (stereo not given) | 4.58% |
| COc1ccc(NC(=O)c2cc3ccccc3oc2=O)cc1 | 10.4% [at 6.8 µM] |
| COc1ccc(NC(=O)NCCN2CCc3ccccc3C2)cc1 | 18.9% |
| N#Cc1c(NC(=O)CCCC(=O)O)sc2c1CCCCC2 | 14.1% |
| COC(=O)c1c(NC(=O)c2nn(C)cc2Cl)sc2c1CCCC2 | 0.608% |
| NC(=O)c1sc2nc3c(c(-c4ccccc4)c2c1N)CCC3 | 6.83% |
| Cc1ccc(NC(=O)NNS(=O)(=O)c2ccc(Br)cc2)cc1 | 16.9% |
| O=C(CSc1nc2ccccc2c(=O)n1CCCN1CCOCC1)Nc1ccc(Br)cc1 | 9.04% |
| CC(C)(C)c1ccc(C(=O)N2CCC(=O)N(C(CO)Cc3ccccc3)CC2)cc1 (stereo not given) | 10.8% |
| O=C(N1CCOCC1)N1CCN(S(=O)(=O)c2ccc(Cl)cc2)C1 | 14.1% |
| O=C(O)c1ccc(C=NNC(=O)c2cccc3ccccc23)cc1 | 11.4% |
| Cc1cccc(/C=N/NC(=O)CNc2cccc3ccccc23)n1 | 13% |
| COc1ccc(-c2[nH]ncc2/C=N\NS(=O)(=O)c2ccc(Cl)cc2)cc1 | 18.6% |
| CCN(c1ccccc1)S(=O)(=O)c1ccc(Cl)c(NC(=O)Nc2ccc(Cl)cc2C#N)c1 | -10.7% |
| O=[N+]([O-])c1ccc(Cl)c(S(=O)(=O)NCC2CCCO2)c1 (stereo not given) | 15.1% |

| Compound | activity change, negative = cytotoxicity |
| --- | --- |
| CCOc1ccc(OCc2cccc(C(=O)N3CCCCCC3)c2)cc1 | -1.66% |
| COc1ccc(C(=O)NCCN2CCOCC2)cc1[N+](=O)[O-] | 24.8% |
| COc1cccc(/C=C2\SC(=S)N(CCC(=O)NCCc3ccc(O)cc3)C2=O)c1 | -16.3% |
| COc1ccc(C(=O)NCCNc2nc3cc(C)c(C)cc3cc2C)cc1 | -19.9% |
| COc1ccc(C(=O)Nn2c(SCC(=O)c3ccc(Cl)cc3)nc3ccccc3c2=O)cc1 | -13.5% |
| COc1ccc(-c2cc3c(=O)n(CC(=O)NCCCN4CCN(Cc5ccccc5)CC4)ncn3n2)cc1 | 14.3% |
| Cc1cccc(C)c1Nc1nc2ccccc2o1 | 22.6% |
| O=c1[nH]c(Nc2nc3ccccc3o2)nc2c1CCCC2 | 2.31% [at 6.8 µM] |
| COc1ccc(-n2c(C)c(C(C)=O)c3cc(OC(C)=O)ccc32)cc1 | 2.71% |
| CC(=O)Nc1ccc(OCCCNC(=O)c2c(-c3ccccc3)noc2C)cc1 | 9.93% |
| COc1ccccc1NC(=O)Cn1nnc(-c2ccccc2NS(=O)(=O)c2ccccc2)n1 | -15.3% |
| CCN(CC)Cc1cc(Nc2ccnc3cc(Cl)ccc23)ccc1O | -7.97% |
| O=C1CSC(=S)N1Cc1ccccc1 | 0.821% |
| CC(=O)O[C@H]1CC[C@@]2(C)C(=CC[C@H]3[C@@H]4CC[C@H](C(C)=O)[C@@]4(C)CC[C@@H]32)C1 | 16.2% |
| Cc1ccc(N=c2c([N+](=O)[O-])nn(-c3ccc4c(c3)OCCO4)n2O)cc1F | 18.8% [at 6.8 µM] |
| COCCNC(=O)C(=O)NCC1OCCN1C(=O)c1ccc(Cl)cc1 (stereo not given) | 35.3% |
| CCCn1c(C)cc(C(=O)COC(=O)c2ccc[nH]c2=O)c1C | 13.9% |
| COc1cc2oc(=O)cc(-c3ccc(-c4ccc(N(C)C)cc4)cc3)c2c(OC)c1OC | 13.8% |
| Cc1nn(CCCC(=O)Nc2cccnc2Cl)c(C)c1[N+](=O)[O-] | 10.4% |
| Cc1sc2nc(SCC(=O)OC(C)C)n(C)c(=O)c2c1C | 3.72% |
| COCCn1c(C)cc(C(=O)COC(=O)c2n[nH]c3ccccc23)c1C | 8.34% |
| Cc1nn(C(C)(C)C)c(C)c1/C=N/OC(=O)Nc1ccc(Cl)c(Cl)c1 | 2.85% |
| CCCCCCCCOC(=O)/C=C/c1c(C)[nH]c(=O)[nH]c1=O | 31.3% |
| COC(=O)c1ccc(COc2ccccc2/C=C/C(=O)c2ccc(OCC(=O)O)cc2)cc1 | 15% |

From PubChem BioAssay AID504882 (Broad Institute, 2011)
